Results from PubChem BioAssay (NCI).
The panel holds about 79,000 compounds, 15% with a hit somewhere; the sample as a whole holds those more often. A number with no mark means an inactive call. Calls of active or inactive are those of the source. No stated cut-off is given here; in the data, active means growth inhibition above about 70%; inactive means the rest.

Experiment: NCI Yeast Anticancer Drug Screen. Data for the rad50EPP+ strain (AID 151);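 further: 0% = growth of vehicle-treated control cultures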
Details: S. cerevisiae rad50 mutant strain, at 1.2 µM, hits give high values
In short: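 Measured: growth inhibition of rad50EPP+ yeast. Reference: vehicle-treated controls. Screen uses strains with defined genetic alterations in DNA damage repair or cell cycle control.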
Compound `O=CC=C(c1ccccc1)c1ccccc1` has a growth inhibition of 20%. `FC(F)(F)c1nc2nc(Cl)c(Cl)nc2n1CCCN1CCOCC1` showed a growth inhibition of -1%. With `BrCC[P+](c1ccccc1)(c1ccccc1)c1ccccc1` the growth inhibition was -44%. `N#CSc1ccc(S(N)(=O)=O)cc1` showed a growth inhibition of -67%. For `O=[N+]([O-])c1ccc2nc3ccccc3cc2c1`, the growth inhibition was 22%. `O=C(NC(Nc1ccc(F)c(Cl)c1)(C(F)(F)F)C(F)(F)F)C(C(F)(F)F)C(F)(F)F` gave a growth inhibition of -7%. Work on `O=C(/C=C\c1ccc(Cl)cc1Cl)c1cccs1` yielded a growth inhibition of 9%. Compound `O=C(NCCCCNCCCNC(=O)c1cc(-c2ccccc2)nc2ccccc12)c1cc(-c2ccccc2)nc2ccccc12` has a growth inhibition of 1%. `NC(=NCc1ccccc1)N/N=C\c1ccnc2ccccc12` showed a growth inhibition of -2%. With `CCCCN(CCCC)CCSc1ccc(Cl)cc1` the growth inhibition was -10%. `COc1cc(C2C3=C(COC3=O)Oc3cc4c(cc32)OCO4)ccc1O` (stereo not drawn) showed a growth inhibition of -3%. `C#CCCCc1ccccc1` gave a growth inhibition of -65%. For `CCc1ccc(NS(=O)(=O)c2ccccc2)c([N+](=O)[O-])c1`, the growth inhibition was 10%. `COc1ccc(C2c3cc4c(cc3OC(C)(O)C2C)OCO4)c(OC)c1` (stereo not drawn) showed a growth inhibition of 6%. In the case of `COC(=O)c1ccc(CCC2=CC(=O)C(Br)=CC2=O)cc1`, the growth inhibition is reported as 2%. For `NNC(=O)CCc1ccc2ccc3ccccc3c2c1`, the growth inhibition was 2%. Compound `Cn1c2ccccc2c(=O)c2cc(NC(=O)CCCCC(=O)Nc3ccc4c(c3)c(=O)c3ccccc3n4C)ccc21` has a growth inhibition of -1%. In the case of `CC(CC(C)(C)[N+](C)(C)C)[N+](C)(C)C` (stereo not drawn), the growth inhibition is reported as -1%. Compound `CC1CCN(CCC(=O)c2ccc(Cl)cc2)CC1` has a growth inhibition of -1%. In the case of `CCCCCCCCCCCCCCC(C(=O)[O-])[n+]1ccccc1` (stereo not drawn), the growth inhibition is reported as 0%. In the case of `CNC1C(OC2C(OC3C(O)C(O)C(N=C(N)N)C(O)C3N=C(N)N)OC(C)C2(O)CO)OC(CO)C(O)C1O` (stereo not drawn), the growth inhibition is reported as -2%. `O=C(O)c1ccccc1-c1ccccc1C(=O)Nc1ccc2c(c1)Cc1ccccc1-2` gave a growth inhibition of -2%. For `O=[N+]([O-])c1cccc2nc3ccccc3c(NCCCN3CCOCC3)c12`, the growth inhibition was 19%. `C=CC(C)(O)CCC1C(=C)C(O)CC2C(C)(C)CCCC12C` (stereo not drawn) showed a growth inhibition of 4%. For `CN1c2ccc(Cl)cc2C(=O)NC1c1ccc([N+](=O)[O-])s1` (stereo not drawn), the growth inhibition was 0%. Compound `[O-][n+]1c2ccc(O)cc2nc2ccc(Br)cc21` has a growth inhibition of 6%. Work on `O=C1c2ccccc2-c2nc3ccccc3nc21` yielded a growth inhibition of 3%. Work on `CCCCN1C(=O)N(c2ccc(OCC)cc2)C2N(CCCC)C1C(C)(C)C2(C)C` (stereo not drawn) yielded a growth inhibition of -7%. `CO[C@H]1C[C@](C)(O)Cc2cc3c(c(O)c21)C(=O)c1c(O)cc2c(c1C3=O)O[C@@H]1O[C@@]2(C)[C@H](O)[C@@H](N(C)C)[C@@H]1O` showed a growth inhibition of -28%. With `COc1cc2c(cc1[N+](=O)[O-])C(=O)C(Br)(Br)CCC2` the growth inhibition was 40%. In the case of `O=C1OC(CCl)CN1/N=C/c1ccc([N+](=O)[O-])o1` (stereo not drawn), the growth inhibition is reported as -3%. With `CN(C)CCOc1ccc2c(c1)C/C(=C/c1ncc([N+](=O)[O-])n1C)C2=O` the growth inhibition was 22%. With `CCCCCCCCCCCCCCCCCCN(C)CC(COP(=O)([O-])OCC[N+](C)(C)C)OC` (stereo not drawn) the growth inhibition was -4%. For `CC(C)c1ccccc1NC(=O)/C(Cl)=C(\Cl)C(=O)O`, the growth inhibition was 2%. Work on `O=[N+]([O-])C(=C(Sc1ccccc1)Sc1ccccc1)C(Cl)=C(Cl)Cl` yielded a growth inhibition of 9%. With `C(=C\c1ccccc1)/COc1ccccc1C(N1CCOCC1)n1nc2ccccc2n1` (stereo not drawn) the growth inhibition was -5%. Compound `O=C1C(Nc2ccccc2)=C(Oc2ccccc2)C(=O)c2ccccc21` has a growth inhibition of 5%. With `CCN(CC)CCN1C(=O)c2cccc3cc(OC)cc(c23)C1=O` the growth inhibition was 9%. Compound `CN(C)Cc1cc(N=Nc2ccc(Cl)cc2)cc(CN(C)C)c1O` has a growth inhibition of -3%.

Same assay, conditions: S. cerevisiae rad50 mutant strain, at 3.7 µM, hits give high values
In the case of `O=CC=C(c1ccccc1)c1ccccc1`, the growth inhibition is reported as 18%. Work on `FC(F)(F)c1nc2nc(Cl)c(Cl)nc2n1CCCN1CCOCC1` yielded a growth inhibition of 5%. Work on `BrCC[P+](c1ccccc1)(c1ccccc1)c1ccccc1` yielded a growth inhibition of -47%. In the case of `N#CSc1ccc(S(N)(=O)=O)cc1`, the growth inhibition is reported as -50%. For `O=[N+]([O-])c1ccc2nc3ccccc3cc2c1`, the growth inhibition was 63%. `O=C(NC(Nc1ccc(F)c(Cl)c1)(C(F)(F)F)C(F)(F)F)C(C(F)(F)F)C(F)(F)F` gave a growth inhibition of -13%. `O=C(/C=C\c1ccc(Cl)cc1Cl)c1cccs1` gave a growth inhibition of 23%. In the case of `O=C(NCCCCNCCCNC(=O)c1cc(-c2ccccc2)nc2ccccc12)c1cc(-c2ccccc2)nc2ccccc12`, the growth inhibition is reported as 4%. Compound `NC(=NCc1ccccc1)N/N=C\c1ccnc2ccccc12` has a growth inhibition of 0%. `CCCCN(CCCC)CCSc1ccc(Cl)cc1` showed a growth inhibition of -20%. Compound `COc1cc(C2C3=C(COC3=O)Oc3cc4c(cc32)OCO4)ccc1O` (stereo not drawn) has a growth inhibition of 0%. In the case of `C#CCCCc1ccccc1`, the growth inhibition is reported as -72%. For `CCc1ccc(NS(=O)(=O)c2ccccc2)c([N+](=O)[O-])c1`, the growth inhibition was 18%. `COc1ccc(C2c3cc4c(cc3OC(C)(O)C2C)OCO4)c(OC)c1` (stereo not drawn) gave a growth inhibition of 7%. `COC(=O)c1ccc(CCC2=CC(=O)C(Br)=CC2=O)cc1` showed a growth inhibition of 37%. Compound `NNC(=O)CCc1ccc2ccc3ccccc3c2c1` has a growth inhibition of 4%. `Cn1c2ccccc2c(=O)c2cc(NC(=O)CCCCC(=O)Nc3ccc4c(c3)c(=O)c3ccccc3n4C)ccc21` gave a growth inhibition of 4%. In the case of `CC(CC(C)(C)[N+](C)(C)C)[N+](C)(C)C` (stereo not drawn), the growth inhibition is reported as 1%. With `CC1CCN(CCC(=O)c2ccc(Cl)cc2)CC1` the growth inhibition was -1%. `CCCCCCCCCCCCCCC(C(=O)[O-])[n+]1ccccc1` (stereo not drawn) gave a growth inhibition of 4%. For `CNC1C(OC2C(OC3C(O)C(O)C(N=C(N)N)C(O)C3N=C(N)N)OC(C)C2(O)CO)OC(CO)C(O)C1O` (stereo not drawn), the growth inhibition was 4%. Compound `O=C(O)c1ccccc1-c1ccccc1C(=O)Nc1ccc2c(c1)Cc1ccccc1-2` has a growth inhibition of 2%. With `O=[N+]([O-])c1cccc2nc3ccccc3c(NCCCN3CCOCC3)c12` the growth inhibition was 46%. With `C=CC(C)(O)CCC1C(=C)C(O)CC2C(C)(C)CCCC12C` (stereo not drawn) the growth inhibition was -6%. `CN1c2ccc(Cl)cc2C(=O)NC1c1ccc([N+](=O)[O-])s1` (stereo not drawn) gave a growth inhibition of -4%. `[O-][n+]1c2ccc(O)cc2nc2ccc(Br)cc21` gave a growth inhibition of 20%. `O=C1c2ccccc2-c2nc3ccccc3nc21` gave a growth inhibition of 28%. In the case of `CCCCN1C(=O)N(c2ccc(OCC)cc2)C2N(CCCC)C1C(C)(C)C2(C)C` (stereo not drawn), the growth inhibition is reported as -6%. Work on `CO[C@H]1C[C@](C)(O)Cc2cc3c(c(O)c21)C(=O)c1c(O)cc2c(c1C3=O)O[C@@H]1O[C@@]2(C)[C@H](O)[C@@H](N(C)C)[C@@H]1O` yielded a growth inhibition of -5%. In the case of `COc1cc2c(cc1[N+](=O)[O-])C(=O)C(Br)(Br)CCC2`, the growth inhibition is reported as 73% (active). `O=C1OC(CCl)CN1/N=C/c1ccc([N+](=O)[O-])o1` (stereo not drawn) showed a growth inhibition of -17%. `CN(C)CCOc1ccc2c(c1)C/C(=C/c1ncc([N+](=O)[O-])n1C)C2=O` showed a growth inhibition of 6%. Work on `CCCCCCCCCCCCCCCCCCN(C)CC(COP(=O)([O-])OCC[N+](C)(C)C)OC` (stereo not drawn) yielded a growth inhibition of 43%. `CC(C)c1ccccc1NC(=O)/C(Cl)=C(\Cl)C(=O)O` showed a growth inhibition of 4%. Work on `O=[N+]([O-])C(=C(Sc1ccccc1)Sc1ccccc1)C(Cl)=C(Cl)Cl` yielded a growth inhibition of 20%. Compound `C(=C\c1ccccc1)/COc1ccccc1C(N1CCOCC1)n1nc2ccccc2n1` (stereo not drawn) has a growth inhibition of 1%. Work on `O=C1C(Nc2ccccc2)=C(Oc2ccccc2)C(=O)c2ccccc21` yielded a growth inhibition of 20%. In the case of `CCN(CC)CCN1C(=O)c2cccc3cc(OC)cc(c23)C1=O`, the growth inhibition is reported as 37%. With `CN(C)Cc1cc(N=Nc2ccc(Cl)cc2)cc(CN(C)C)c1O` the growth inhibition was -1%.
